Shown are actives, neighbours in structure and some others; about 7.3% of the full set was active somewhere.
HCMV inh – qHTS Assay for inhibitors of the human cytomegalovirus (HCMV); HFF cells, HCMV-luciferase reporter, 72 h; stronger effect = lower value; AID 1259415, 2018; 410,000 compounds, 4.5% hits; activity change, negative = inhibition, % at 57.5 µM; in the data active = activity change below about -60%; inconclusive = no clear call, values can overlap the other calls; inactive = above about -39%
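Compounds were evaluated in HFFs infected with an HCMV luciferase reporter virus (MOI 1 PFU/cell). Luciferase in lysates collected 72 h post infection served as the replication measure.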
VACV Venus inh – qHTS for Stage-Specific Inhibitors of Vaccinia Orthopoxvirus: Venus Reporter Primary qHTS; Vaccinia virus Venus reporter expression, fluorescence; 330,000 compounds, 0.46% hits; Potency, µM (highest dose often 36.5 µM), hits mostly inhibitors; calls by dose curve; tested in A549 cells; note: nearly all actives have a fitted effect of over 30% in size
FMDV antiviral – High Throughput Screening for Foot and Mouth Disease Virus Antivirals; FMDV antiviral cell-based qHTS; Potency, µM (highest dose often 57.9 µM), usual class: inhibitors; 410,000 compounds, 1.2% hits; AID 1159524, 2015; calls by dose curve; tested in HEK293T cells; note: read-out not given here; nearly all actives have a fitted effect of over 45% in size
HCV inh – qHTS Assay for Inhibitors of Hepatitis C Virus (HCV). Huh7.5.1 HCVcc-Cre infection, luciferase reporter, 44 h. Potency, µM (highest dose often 41.8 µM), actives largely listed as inhibitors. 340,000 compounds, 3.4% hits; active = well fitted inhibition curve with a large enough effect; inconclusive = small, poorly fitted or top-dose-only effect, or another doubt; inactive = no such curve, though single readings can be large or run the other way
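HCVcc-Cre virus at an moi near 0.5 was added right after compound to cells cultured 4 h from seeding (1,000 cells/well). Luciferase activity was determined 44 h later, 15 min after substrate addition at RT.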
VACV mCherry inh – qHTS for Stage-Specific Inhibitors of Vaccinia Orthopoxvirus: mCherry Reporter Primary qHTS; 310,000 compounds, 0.63% hits; Potency, µM (highest dose often 36.5 µM), actives largely listed as inhibitors; Vaccinia virus mCherry reporter infection, fluorescence; AID 720579, 2013; calls by dose curve; tested in A549 cells; note: nearly all actives have a fitted effect of over 35% in size
Large screens that a line does not name were inactive.

CCOC(=O)CCC(NC(=O)CC(=O)NC(CCC(=O)OCC)C(=O)OCC)C(=O)OCC (configuration not stated)	HCMV inh -96 (no result: VACV Venus inh, VACV mCherry inh)
CC(C)(C)OC(=O)N1CCC(C(=O)Nc2ccc(C(=O)N3CCCCC3)cc2)CC1	none
O=C(O)c1ccc(CN2CCCCC2)o1	HCMV inh -68 (no result: FMDV antiviral)
Cc1ccccc1NC(=O)C(Cc1ccccc1)N1Cc2ccccc2C1=O (configuration not stated)	HCMV inh inconclusive (no result: HCV inh)
COC(=O)c1sc(=S)n(-c2cc(F)ccc2F)c1N	HCMV inh -106 (no result: VACV Venus inh, VACV mCherry inh)
CC(=O)c1ccc(OCC(O)CN2CCN(CCN3C(=O)c4cccc5cccc(c45)C3=O)CC2)cc1 (configuration not stated)	HCMV inh -84, VACV Venus inh inconclusive, FMDV antiviral inconclusive, HCV inh inconclusive, VACV mCherry inh inconclusive
O=C(Nc1ccc(N2CCN(c3ncccc3C(F)(F)F)CC2)nc1)c1cccs1	HCMV inh -86, VACV Venus inh 20µM, FMDV antiviral 13µM, HCV inh 11µM, VACV mCherry inh 14µM
CCSc1cc(N2CCCC2)nc(-c2cccc(C)c2)n1	HCMV inh -62.4, HCV inh inconclusive
CCOC(=O)c1nn(-c2ccc(C)cc2)c(=O)cc1OCC(=O)Nc1cccc(C)c1	none
CCOC(=O)C1(C)CCCN1C(=O)c1ccc(N(C)C)cc1 (configuration not stated)	none (no result: HCV inh)
CCOC(=O)c1c(C)[nH]c(C(=O)Nc2ccc(NC(C)=O)cc2)c1C	HCMV inh -65, HCV inh inconclusive (no result: VACV Venus inh, VACV mCherry inh)
c1ccc(-c2nc(-c3cccs3)[nH]c2-c2ccccc2)cc1	HCV inh inconclusive (no result: VACV Venus inh, VACV mCherry inh)
Cc1cc(OCC(=O)Nc2ccc(-c3nc4cc(Cl)ccc4o3)cc2)cc(C)c1Cl	none (no result: HCV inh)
COc1cccc(/C=C2\SC(=S)N(CCCC(=O)N3CCCC3)C2=O)c1	HCMV inh -112.2, VACV Venus inh inconclusive, HCV inh inconclusive, VACV mCherry inh inconclusive
NC(=O)c1ccccc1OCC(=O)c1ccc(Cl)cc1	none
COc1ccc(CCNc2cc(C)nc3c(-c4ccccc4)c(C)nn23)cc1OC	HCV inh 11µM
COc1ccc(Br)cc1/C=N/NC(=O)C[n+]1ccccc1	none (no result: VACV Venus inh, VACV mCherry inh)
COC(=O)c1c(-c2cccs2)csc1NC(=O)c1cccnc1	HCV inh 11.2µM (no result: VACV mCherry inh)
CCOC(=O)Oc1c(OC)cc(C(=O)O[C@@H]2C[C@@H]3CN4CCc5c([nH]c6cc(OC)ccc56)[C@H]4C[C@@H]3[C@H](C(=O)OC)[C@H]2OC)cc1OC	HCMV inh -68, VACV Venus inh inconclusive, HCV inh 5.6µM, VACV mCherry inh inconclusive
Cn1c(Nc2ccccc2)nc2cnc(Nc3cccc(Cl)c3)cc21	none (no result: VACV Venus inh, FMDV antiviral, HCV inh, VACV mCherry inh)
NC(=S)N/N=C/c1ccccc1	VACV Venus inh inconclusive, VACV mCherry inh 5.6µM
CC(C)c1ccc(NS(=O)(=O)c2ccc3nc(-c4ccccc4)[nH]c3c2)cc1	none (no result: HCV inh)
O=C(OCC1CCCO1)c1ccc2c(c1)N(Cc1ccccc1F)C(=O)c1ccccc1S2(=O)=O (configuration not stated)	none (no result: HCV inh)
CC1(C)CC(=O)C(C2C3=C(CC(C)(C)CC3=O)Oc3c(Br)cc(Br)cc32)=C(O)C1 (configuration not stated)	FMDV antiviral inconclusive, HCV inh inconclusive (no result: VACV Venus inh, VACV mCherry inh)
O=C(NCc1ccccc1)c1nc(S(=O)(=O)Cc2ccccc2)ncc1Cl	HCMV inh -78, FMDV antiviral 32µM
O=C(NCCN1Cc2ccccc2OC(c2ccsc2)C1)c1ccc2[nH]ccc2c1 (configuration not stated)	none (no result: HCMV inh, HCV inh)
C[C@@H]1CCCCO[C@H](CN(C)Cc2ccc(C(F)(F)F)cc2)[C@H](C)CN([C@@H](C)CO)C(=O)c2cc(NC(=O)Cc3ccccc3)ccc2O1	HCMV inh -81, VACV Venus inh 11µM, FMDV antiviral inconclusive, VACV mCherry inh inconclusive (no result: HCV inh)
O=C(c1ccco1)N(CC1CCCO1)c1nc(-c2ccccc2)cs1 (configuration not stated)	HCMV inh -101, FMDV antiviral inconclusive, HCV inh inconclusive (no result: VACV Venus inh, VACV mCherry inh)
O=S(=O)(Nc1ccc(-c2csc(-c3ccccc3)n2)cc1)c1ccccc1	HCV inh inconclusive, VACV mCherry inh inconclusive

Screening data as filed in PubChem.
